# Whole data set: some 39,000 sequences, median “fluorescence intensity (a.u.)” near 4,300, cut for the highest 2% near 39,000. The full list was thinned out, with the highest values kept by preference.
# Target: T1, OsSMF1 (Oryza sativa, UniProt Q6ZLB0 1-436)
# T1 sequence: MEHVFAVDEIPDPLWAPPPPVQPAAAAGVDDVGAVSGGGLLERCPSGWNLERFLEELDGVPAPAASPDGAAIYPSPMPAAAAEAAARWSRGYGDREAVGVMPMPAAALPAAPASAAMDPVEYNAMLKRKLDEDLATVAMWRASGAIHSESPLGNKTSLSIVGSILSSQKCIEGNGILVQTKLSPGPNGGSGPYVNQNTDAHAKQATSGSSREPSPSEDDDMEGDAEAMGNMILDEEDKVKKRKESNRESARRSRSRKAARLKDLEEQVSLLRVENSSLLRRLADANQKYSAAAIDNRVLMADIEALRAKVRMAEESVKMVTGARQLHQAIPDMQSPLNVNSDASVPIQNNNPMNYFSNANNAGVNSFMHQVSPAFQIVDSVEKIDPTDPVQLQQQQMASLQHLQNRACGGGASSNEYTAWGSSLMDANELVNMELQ
# Test: protein-binding microarray (RPBM); PBS, 2% BSA, 51.3 ng/ul salmon testes DNA, 50 uM zinc acetate, 200 nM TF, 25 C, 1 h; high values mean tight binding
# Details: protein: recombinant; tags: N-terminal polyhistidine and DsRed monomer fusion (pET32a); chain copies: 2; label: CyDye5-dUTP incorporated in the synthesized complementary strand; 3' TTTTT single-stranded linker to array surface; dsDNA, one strand shown
# In short: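 Ni–NTA purification followed expression in E. coli BL21-CodonPlus of transcription factors fused N-terminally to a polyhistidine tag and DsRed. At 200 nM in PBS with 2% BSA, salmon testes DNA and 50 µM zinc acetate, the protein was incubated for 1 h at 25 °C with a custom Agilent array that had been primer-extended with Cy5-dUTP and blocked with 2% BSA. After washing, the array was read on an Axon 4000B scanner. The binding signal is per-feature fluorescence intensity in arbitrary units.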
row,Sequence,binding signal
1,AGTATTTTAAATCATATACAAGTACGTCACATCATCACTCCGGAGTCACCTAGTGCAG,3720 fluorescence intensity (a.u.)
2,ATGTTGACTGGACTAGCACGTGTACGCCACGTAGACCAAACGGAGTCACCTAGTGCAG,4790 fluorescence intensity (a.u.)
3,ATGATGCTGGATTGCTGGATACTGCATCAACATCATTAAGCGGAGTCACCTAGTGCAG,44500 fluorescence intensity (a.u.)
4,GGATCAAATTGCCACATATGCGCCACGTTAATGCCACATCCGGAGTCACCTAGTGCAG,8660 fluorescence intensity (a.u.)
5,GCCACCGCCGCGGGCGCGGCCCCGGCCCCGGCCCCGGCCGCGGAGTCACCTAGTGCAG,3390 fluorescence intensity (a.u.)
6,GGCCCCACATGTCATCTCCTCCCTTTCTTCTTCCTCCCCTCGGAGTCACCTAGTGCAG,4040 fluorescence intensity (a.u.)
7,GGAAGAAGGCCGCCGACGCACAACAGAGGCGGCGGCGGGGCGGAGTCACCTAGTGCAG,3510 fluorescence intensity (a.u.)
8,GGCGTATTCCAAAAGCCTTGGCCACCATTATTGCGTGGCACGGAGTCACCTAGTGCAG,6820 fluorescence intensity (a.u.)
9,CAAACCCTAGCTCATATGGTTGTAGTCTTAGCTACTATCACGGAGTCACCTAGTGCAG,50500 fluorescence intensity (a.u.)
10,GCGCGCGCGTTCTCTAATCGAAGTCGATAGGATAGGAGGACGGAGTCACCTAGTGCAG,36900 fluorescence intensity (a.u.)
11,CTATGCCTTGTCAACATTCAACCCCTCCAATAGACTTTGTCGGAGTCACCTAGTGCAG,3210 fluorescence intensity (a.u.)
12,TTTCCTTGGAGAATCCAGATCAGCTTCCTAATCACCCTCACGGAGTCACCTAGTGCAG,4040 fluorescence intensity (a.u.)
13,GTTTGAGATGTGTAATAAAGGATCGATCTTGTTGACGATCCGGAGTCACCTAGTGCAG,3530 fluorescence intensity (a.u.)
14,CCGCCGCAGCCGCAGCCGGCCAAGCTGGGCGTCGGCGACACGGAGTCACCTAGTGCAG,39700 fluorescence intensity (a.u.)
15,GCCGTTGTCCGAAGGTTCAGCATATTGCTGACATATTGCCCGGAGTCACCTAGTGCAG,4940 fluorescence intensity (a.u.)
16,CCGTACTCATAAAGGAAGTCGTTTTGGACAGCATCACGGTCGGAGTCACCTAGTGCAG,4170 fluorescence intensity (a.u.)
17,GAGGTGGGGTGGCTTAGTGACCTCGTGTCGTAGATTGGATCGGAGTCACCTAGTGCAG,4900 fluorescence intensity (a.u.)
18,CTTCAAGAAGGTTACGCTGACAGAACGGCGACAACGTCCGCGGAGTCACCTAGTGCAG,3220 fluorescence intensity (a.u.)
19,GCCCACATCCATCCCGTCACCCGCCCACTCGCCGTCGCACCGGAGTCACCTAGTGCAG,3490 fluorescence intensity (a.u.)
20,AAACCCAAGCAAACCAGCAGCTACTAAGCAAAGCACAACCCGGAGTCACCTAGTGCAG,33900 fluorescence intensity (a.u.)
21,TGCCCGGCTCGGCTACCCCGTCGCCACCGCCGTTCGTTTCCGGAGTCACCTAGTGCAG,3190 fluorescence intensity (a.u.)
22,TGAAACGGAGGGAGTATTATTAATATCTTAAGATGGACGACGGAGTCACCTAGTGCAG,6690 fluorescence intensity (a.u.)

row,Sequence,binding signal
1,TATGATTTTAAATTCGTCATACTCTAGTTAGCCTAGAAAACGGAGTCACCTAGTGCAG,3430 fluorescence intensity (a.u.)
2,CCTTTTATCCGCTCTACGGACGCAGTCCACGTCAGCCGACCGGAGTCACCTAGTGCAG,39200 fluorescence intensity (a.u.)
3,TTAGTGCATGCTGCTAACTAAATACACGTAGCTTGTTGATCGGAGTCACCTAGTGCAG,3310 fluorescence intensity (a.u.)
4,AAGATAAATGGTTAAACCTTATATGTGAAACCAGAGAAAACGGAGTCACCTAGTGCAG,21100 fluorescence intensity (a.u.)
5,GATGACGACGGCGATGACGGCGGGGCGGTTTGGAGCGGGGCGGAGTCACCTAGTGCAG,4720 fluorescence intensity (a.u.)
6,TGAATCCACAGCCACGCCACGCGGCCCATGCCTACGCCTCCGGAGTCACCTAGTGCAG,4000 fluorescence intensity (a.u.)
7,CAGTGCCGACTGCCGAGGCAGAGAGGCAGACAAAGTGACACGGAGTCACCTAGTGCAG,54900 fluorescence intensity (a.u.)
8,GAATTTACTTTAGCGGAGATTGAGCACTTTGTGGACCCAGCGGAGTCACCTAGTGCAG,52400 fluorescence intensity (a.u.)
9,GTTTTGGAGGGCGGTTTTGCTGACGTGGCGCTGACATGGCCGGAGTCACCTAGTGCAG,32800 fluorescence intensity (a.u.)
10,GCCAGGCGACGCGACGAGTCAGCTCAGCTCGCGCCCGCGGCGGAGTCACCTAGTGCAG,3700 fluorescence intensity (a.u.)
11,TTACTGGTGATATTTATTTTGACAAGTGCTTTTATTTGTACGGAGTCACCTAGTGCAG,3930 fluorescence intensity (a.u.)
12,TGTAAACATCCCATACTGGCTCTTACGCAAAACTTTCACCCGGAGTCACCTAGTGCAG,54100 fluorescence intensity (a.u.)
13,AAAATGTCATGTAACTACGCCATTGGACCATAAATATTTTCGGAGTCACCTAGTGCAG,13600 fluorescence intensity (a.u.)
14,TTCTGATTAGGCTGCCACATTGGCGGCACGTGTGATAGCTCGGAGTCACCTAGTGCAG,45900 fluorescence intensity (a.u.)
15,TCTCTTCCCCTCTCCGCGCCGCCCTCCGCCCCGCCCGCGGCGGAGTCACCTAGTGCAG,3270 fluorescence intensity (a.u.)
16,CTTTCTTTCTTTCTTTGTGCCCAACTCTGACACGACTCACCGGAGTCACCTAGTGCAG,5180 fluorescence intensity (a.u.)
17,GTCTCCGATGCCCCGATGCCGCCGCGTCGCTGGCCTGATTCGGAGTCACCTAGTGCAG,3390 fluorescence intensity (a.u.)
18,TACACACCATAATTGAAGTATTGAGTCACACATAATTGAACGGAGTCACCTAGTGCAG,3220 fluorescence intensity (a.u.)
19,CAGACGGATTATGTAATTTGTTTTATTATTAATTAGTCTACGGAGTCACCTAGTGCAG,3890 fluorescence intensity (a.u.)
20,TTGTCCCTATAATAATATGTCACTCAAAATTGCTAATAAACGGAGTCACCTAGTGCAG,3400 fluorescence intensity (a.u.)
21,TCTTCATGTAGTCAGCATACATCTGTCACAGCCACAGACACGGAGTCACCTAGTGCAG,4480 fluorescence intensity (a.u.)

# Reference: PMC7819943, “Rice protein-binding microarrays: a tool to detect cis-acting elements near promoter regions in rice”
